Compound activity: PubChem BioAssay, National Center for Advancing Translational Sciences (NCATS)
The list is not random: actives were taken first. Their share in the collection is about 21%.
Cycloheximide cs: affects cycloheximide protein synthesis inhibition readout, counter-screen | AID 2314 | cell reporter, cycloheximide protein synthesis inhibition counterscreen | 300,000 compounds, 12% hits | max response, %; in the data active = max response mostly above about 13%, no sharp cut-off; inactive = mostly below about 14%; note: read at 38.3 µM for the half of the compounds with a filed dose; 0% is about no effect
AMA1 RON2 block: disrupts binding of P. falciparum AMA1 to RON2; AlphaScreen AMA1-biotinylated RON2 peptide binding; Potency, µM (highest dose often 58.2 µM), inactives show at the top dose activity change, negative = inhibition, actives largely listed as inhibitors; 360,000 compounds, 0.2% hits; AID 720542;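 note: potency is the fitted concentration of half-maximal effect; 0% = vehicle wells and -100% = peptide control; nearly all actives have a fitted effect of over 45% in size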
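AMA1 (3D7) with his tag at 25 nM final met compounds first, then biotinylated RON2 peptide at 25 nM; detection used donor plus acceptor beads, 10 µg/mL apiece, read by AlphaScreen after 30 min at room temperature.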
HCV inhibitor: HCV inhibition; 340,000 compounds, 3.4% hits; AID 651820; Potency, µM (top dose mostly 41.8 µM), for the others: top-dose activity change, negative = inhibition, actives largely listed as inhibitors; Huh7.5.1 HCVcc-Cre infection, luciferase reporter, 44 h; note: potency is the fitted concentration of half-maximal effect; % is set by controls: 0 for no effect and ±100 for the full control effect
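Cells seeded at 1,000/well and cultured 4 h, then compounds added followed by HCVcc-Cre virus (~0.5 moi). After 44 h further culture, luciferase substrate was added, plates held 15 min at room temperature, and luminescence read for 15 sec.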
Shiga toxin inh: Shiga toxin inhibition; Vero cells, Shiga toxin protein synthesis inhibition reporter; inhibition, % at 38.7 µM; 290,000 compounds, 9.2% hits; in the data active = inhibition mostly above about 28%, no sharp cut-off; inactive = mostly below about 43%; note: 0% is about no effect
Pf growth 48h: inhibits P. falciparum growth in the first generation, 48 h; Potency, µM (highest dose often 28.7 µM), for the others: at the highest dose activity change, negative = inhibition, actives largely listed as inhibitors; P. falciparum luciferase growth in erythrocytes, 48 h; AID 504832; 310,000 compounds, 5.9% hits; note: potency is the fitted concentration of half-maximal effect; % is set by controls: 0 for no effect and ±100 for the full control effect
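Luminescence readout; reporter = integrated firefly luciferase in P. falciparum. RBC culture at 2% hematocrit, 0.1% parasitemia final, 37 C/5% CO2; decreased signal taken as growth inhibition.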
Pf growth 96h: P. falciparum growth inhibition at 96 hour, primary screen for plastid delayed-death inhibitors; P. falciparum luciferase reporter growth, 96 h; Potency, µM (series often up to 28.7 µM), for inactives: top-dose activity change, negative = inhibition, usual class: inhibitors; 320,000 compounds, 6.9% hits; AID 504834; note: potency is the fitted concentration of half-maximal effect; % is set by controls: 0 for no effect and ±100 for the full control effect
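Cell-based qHTS: luciferase-tagged P. falciparum in erythrocytes (2% hematocrit, 0.05% parasitemia final) incubated with compounds for 96 hours, 37 C, 5% CO2; luciferase detection reagent then added and luminescence measured.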
The depositor's hits bear a star; ? = inconclusive; . = no result given; [ ] = another dose, or the depositor's remark. Unless noted, calls come from the whole dose curve; as a rule, active = well fitted curve in the direction sought with a large enough effect; inconclusive = small, poorly fitted or top-dose-only effect, or another doubt; inactive = no such curve, though single readings can be large; an effect the other way counts as inactive or inconclusive.

SMILES	Cycloheximide cs	AMA1 RON2 block	HCV inhibitor	Shiga toxin inh	Pf growth 48h	Pf growth 96h
COc1ccc(S(=O)(=O)N2CCN(CCCOc3ccc(F)cc3)CC2)cc1OC	-1	10%	11µM*	3	?	4.7µM*
Cc1ccc(CN=c2c([N+](=O)[O-])nn(-c3ccc4c(c3)OCCO4)n2O)cc1	73*	?	?	164*	94%	?
Cc1cc(C)cc(NC(=O)C2CCN(S(=O)(=O)c3ccc4c(c3)NC(=O)C(C)S4)CC2)c1 (configuration not stated)	-2	-11%	5%	-2	?	?
Cc1ccc(NC(=S)N(CCC(C)C)C(C)c2ccncc2)c(Cl)c1 (configuration not stated)	23*	-15%	?	35	?	?
Cc1cccc(N(CC(=O)N2CCCCCC2)S(C)(=O)=O)c1	0	12%	14%	-6	11%	?
O=S(=O)(Nc1cccc2ccccc12)c1cccc2ccccc12	-5	.	.	4	.	.
Cc1ccccc1NS(=O)(=O)c1cc(C(=O)Nc2ccccc2-c2ccccc2)ccc1Cl	1	-8%	11µM*	-9	?	-16%
CCCCn1c(N)c(N(CCOC)C(=O)CC(NC(=O)c2ccccc2Cl)c2ccccc2)c(=O)[nH]c1=O (configuration not stated)	.	3%	-4%	.	.	.
Cc1ccc(NC(=O)COc2cccc3ccccc23)c(O)c1	.	0%	?	.	5.2µM*	4.7µM*
CN(Cc1ccco1)Cc1ccc(O)c2ncccc12	.	.	.	.	?	10µM*
COc1ccc(C(=O)NC(=S)NCCO)cc1Br	16*	11%	-24%	23	32%	110%
COc1ccc(OC)c(CNC(=O)c2nn(C)c3c2CS(=O)(=O)c2ccccc2-3)c1	-1	-16%	-18%	-10	-12%	3%
CN1CCCC(OC(=O)c2ccc(S(=O)(=O)N(C)C)cc2)C1 (configuration not stated)	-2	-9%	14%	12	-20%[0.00184 µM]	38%
O=C(OCc1ccccc1)N1Cc2ccnnc2CC1c1ccccc1Br (configuration not stated)	.	7%	.	.	.	.
Fc1ccccc1NC(=S)Nc1ccc(CN2CCOCC2)cc1	23*	-15%	17%	66*	144%	20%
CC(c1ccccc1)n1c(SCC(=O)Nc2ccccc2)n[nH]c1=O (configuration not stated)	-4	11%	?	-8	2%	16%
Cc1ccc(-c2cc3nc(-c4ccc(Br)cc4)cc(N)n3n2)cc1	1	23%	-5%	-8	-10%	-8%
Cc1ccc(S(=O)(=O)N(Cc2ccccc2)c2ccccc2C(=O)NCc2cccnc2)cc1	0	18%	-1%	-14	5.2µM*	20%
O=C(NCCc1nc(-c2ccccc2)cs1)c1ccc(Br)cc1	-1	0%	11µM*	-7	9%	0%
Clc1ccccc1Cc1noc(CN2CCN3CCCC3C2)n1 (configuration not stated)	8	0%	-13%	-6	?	2.9µM*
COc1ccc(Cc2nc3ccc(C(=O)NC(C)c4cnn(C)c4)cc3o2)cc1 (configuration not stated)	12	-14%	11%	-3	-11%	?
COC(=O)[C@H](CC(C)C)NC(=O)Nc1ccc(S(N)(=O)=O)cc1	7	-4%	12%	-6	-27%	-24%
N#CCCN1CCN(C(=S)c2ccc(-c3cccc(Cl)c3)o2)CC1	45*	?	-3%	103*	-2%	.
O=C(CSc1nnc(SCc2ccccc2)s1)N/N=C/c1c[nH]c2ccccc12	17	-9%	1%	31	18%	-14%
O=C(Nc1ccccc1Cl)Oc1ccc(-c2ccccc2)cc1	18*	-7%	8%	36	34%	0%
SMILES	Cycloheximide cs	AMA1 RON2 block	HCV inhibitor	Shiga toxin inh	Pf growth 48h	Pf growth 96h
CCOC(=O)c1c(N2C(=O)CC(Sc3ccccc3C(=O)O)C2=O)sc2c1CCCC2 (configuration not stated)	-4	-3%	10%	16	-2%	-5%
O=C(Nc1ccccc1)OCC1COC(c2ccccc2)(c2ccccc2)O1 (configuration not stated)	.	16%	-22%	.	.	.
CCC(=O)Nc1ccc(C(=O)CSc2nc3ccc(C)cc3[nH]2)cc1	19*	-4%	0%	4	22%	27%
CCCCNC(=O)c1[nH]c(C2CCNCC2)nc1-c1cccc(C(F)(F)F)c1	.	-10%	.	.	.	.
O=C1/C(=C/c2cccs2)N=C(c2cccs2)N1Nc1ccccc1	6	-21%	14µM*	3	20%	.
O=[N+]([O-])c1ccc(/C=C/C2=NN(c3ccccc3)C(c3ccco3)C2)cc1 (configuration not stated)	15*	-29%	5%	41	-8%	2%
